Assay results as given in PubChem BioAssay AID1038 (National Center for Advancing Translational Sciences (NCATS), 2008).
Inconclusive results are not listed. Active and inactive are the calls of the source. Calls come from the whole dose curve.

Test: Normal 1 Cell Viability Secondary Assay for qHTS Assay for Epigenetic Modulators
Details: Normal 1 bronchial epithelial viability, MTS, 4 d
Text: NIH Molecular Libraries Screening Centers Network [MLSCN] NIH Chemical Genomics Center [NCGC] MLSCN Grant: 1 X01 MH079860-01 Assay Provider: Elisabeth D. Martinez, University of Texas SW Medical Center NCGC Assay Overview: This secondary assay characterizes selected actives identified in the qHTS of the Locus Derepression (LDR) assay (PubChem AID 597). The LDR assay detects the derepression of a GFP reporter that is stably integrated in a region of the genome of murine c127i mammary cells that is presumably silenced. Compounds that cause derepression of the locus to express GFP are identified by enumerating GFP positive cells using a laser-scanning microplate cytometer. […] Normal 1 cell viability was measured using Cell Titer 96 AQueous One (Promega), an assay which detects the ability of metabolically active cells to reduce a tetrazolium salt substrate (MTS), into a soluble formazan product that can be measured by colorimetry.
NCGC Assay Protocol Summary Normal 1 cells were plated in 96-well flat bottom tissue culture dishes (Corning) and grown overnight at 37 C and 5% CO2, then treated with compounds, incubated 4 days, and assayed for viability using the Cell Titer 96 AQueous One kit (Promega) according to the manufacturer's protocol. Absorbance at 490 nm and 650 nm (reference) was measured by a Spectra Max (Molecular Devices). […]

SMILES: CN1CSC(=S)N(C)C1
- outcome: inactive
